Source: ChEMBL document CHEMBL2218924, “A broad activity screen in support of a chemogenomic map for kinase signalling research and drug discovery” (Biochem J, 2013)

Each compound was assayed against T1, Ephrin type-A receptor 8 (Homo sapiens) (UniProt P29322). Conditions: at 10 µM.
T1 sequence (whole entry): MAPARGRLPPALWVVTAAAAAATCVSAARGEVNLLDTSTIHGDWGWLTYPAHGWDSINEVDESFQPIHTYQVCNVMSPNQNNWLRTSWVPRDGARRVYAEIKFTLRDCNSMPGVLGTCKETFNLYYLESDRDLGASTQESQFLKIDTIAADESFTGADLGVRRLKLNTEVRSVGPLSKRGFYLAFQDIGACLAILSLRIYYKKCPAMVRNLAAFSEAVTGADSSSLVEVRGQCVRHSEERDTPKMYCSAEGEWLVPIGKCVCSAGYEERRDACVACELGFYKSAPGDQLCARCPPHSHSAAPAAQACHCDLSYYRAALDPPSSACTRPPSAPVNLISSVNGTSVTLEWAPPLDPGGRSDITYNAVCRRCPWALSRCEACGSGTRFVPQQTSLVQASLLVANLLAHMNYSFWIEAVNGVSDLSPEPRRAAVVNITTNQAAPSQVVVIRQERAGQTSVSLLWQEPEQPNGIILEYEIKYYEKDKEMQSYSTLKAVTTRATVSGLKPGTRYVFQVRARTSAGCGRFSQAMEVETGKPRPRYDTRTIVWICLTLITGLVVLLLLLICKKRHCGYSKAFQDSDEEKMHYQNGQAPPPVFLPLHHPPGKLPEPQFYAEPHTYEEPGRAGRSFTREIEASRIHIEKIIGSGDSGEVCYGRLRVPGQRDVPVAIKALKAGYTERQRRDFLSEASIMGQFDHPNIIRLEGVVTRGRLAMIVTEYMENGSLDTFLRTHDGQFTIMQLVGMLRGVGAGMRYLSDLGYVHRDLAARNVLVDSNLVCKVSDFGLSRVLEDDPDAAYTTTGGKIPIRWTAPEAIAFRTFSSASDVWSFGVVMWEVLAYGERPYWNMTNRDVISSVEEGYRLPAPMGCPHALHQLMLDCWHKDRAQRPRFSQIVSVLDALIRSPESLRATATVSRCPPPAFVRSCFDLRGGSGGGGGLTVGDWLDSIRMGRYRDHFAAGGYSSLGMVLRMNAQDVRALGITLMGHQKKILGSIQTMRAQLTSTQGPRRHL

| Compound | residual activity [%] |
| --- | --- |
| COc1ccc2c(c1)c(C1=C(c3c[nH]c4ccccc34)C(=O)NC1=O)cn2CCCN(C)C | 96 |
| COc1cc2nccc(Oc3ccc(NC(=S)NC(=O)c4ccccc4C)cc3)c2cc1OC | 49 |
| CCN(CC)CCNC(=O)c1c(C)[nH]c(/C=C2\C(=O)Nc3ccc(Cl)cc32)c1C | 55 |
| O=c1cc(N2CCOCC2)oc2c1ccc1ccccc12 | 97 |
| CC(C)[C@H](CO)Nc1nc(Nc2cc(N)cc(Cl)c2)c2ncn(C(C)C)c2n1 | 59 |
| COc1ccc(COc2ccc(Cc3cnc(N)nc3N)cc2OC)cc1 | 110 |
| Nc1ncnc2c1c(-c1ccc(Oc3ccccc3)cc1)cn2C1CCCC1 | 27 |
| COc1cc2nccc(Oc3ccc(NC(=O)Nc4cc(C)on4)c(Cl)c3)c2cc1OC | 1 |
| O=C1Cc2c([nH]c3ccc(Br)cc23)-c2ccccc2N1 | 82 |
| CC(C)c1nn(-c2c(Cl)cccc2Cl)c2nc(Cc3ccc(OCCO)cc3)[nH]c(=O)c12 | 89 |
| COc1cc2c(cc1OC)-c1n[nH]c(Nc3cccc(F)c3)c1C2 | 26 |
| COc1cc2ncnc(Nc3cccc(Cl)c3)c2cc1OC | 35 |
| O=c1cc(N2CCNCC2)oc2c(-c3ccccc3)cccc12 | 100 |
| O=C1NC(=O)c2c1c1c3ccccc3[nH]c1n1cncc21 | 93 |
| Cn1sc(=O)n(Cc2ccccc2)c1=O | 84 |
| Nc1n[nH]c2nc3ccccc3nc12 | 91 |
| CCCC(=O)Oc1ccc2[nH]c(C(=O)c3cc4ccccc4[nH]3)cc2c1 | 98 |
| CC(C)(C)n1nc(Cc2cccc3ccccc23)c2c(N)ncnc21 | 6 |
| Fc1ccc(-c2nc3n(c2-c2ccncc2)CCS3)cc1 | 70 |
| O=C1C(Cl)=C(N2C(=O)CCC2=O)C(=O)c2ccccc21 | 92 |
| COc1ccc(-c2cnc3c(-c4ccsc4)cnn3c2)cc1 | 99 |
| O=C(CCCc1ccc(-c2ccccc2F)cc1)Nc1ccc(O)cc1 | 94 |
| Nc1ncnc2[nH]nc(Nc3ccc(F)cc3)c12 | 43 |
| Nc1ncnc2c1cnn2-c1ccccc1 | 95 |
| CCCCc1c(-c2ccc(O)cc2)[nH]c2nccnc12 | 58 |
| CN(C)S(=O)(=O)c1ccc2c(c1)/C(=C/c1cc3c([nH]1)CCCC3)C(=O)N2 | 85 |
| O=C(O)/C=C/c1cc(Br)c(Br)c(Br)c1Br | 99 |
| NC(=O)Nc1sc(-c2ccc(F)cc2)cc1C(N)=O | 54 |
| O=C1Nc2ccc(Cl)cc2/C1=C/c1cc(Cl)c(O)c(Cl)c1 | 79 |
